# According to PubChem BioAssay AID463173 (ICCB-Longwood Screening Facility, Harvard Medical School, 2010):
# About 4,300 (8.3%) of roughly 52,000 compounds were called active. For the sample, actives were picked, then their nearest neighbours and some compounds at random. Unmarked numbers belong to inactive results. Cut-off read from the data, not from the text of the source: active = survival mostly below about 52% (no sharp cut-off); inactive = mostly above about 56%.
# Test system: DeltatarO mutant
# Test: S. aureus survival, RN4220 and DeltatarO strains – OD600, teichoic acid synthesis inhibitors, primary screen (AID 463173)
# Conditions: S. aureus RN4220 wild type/DeltatarO growth, OD600, 18 h, hits give low values, screened at 18.75 µg/mL (by protocol)
row,Compound,survival
1,Cc1ccc2nc(N3CCN(c4cccc(C)c4C)CC3)c3nnnn3c2c1,81%
2,COc1ccc(NC(=O)c2ccc(CN3C(=O)CCn4nc(C)cc43)cc2)c(OC)c1,99%
3,CC(=O)c1cccc(Nc2nc(-c3ccccc3Cl)nc3ccccc23)c1,38% (active)
4,CCOc1ccc(NS(=O)(=O)c2ccc3[nH]cc(C(=O)N(C)Cc4ccccc4)c(=O)c3c2)cc1,6% (active)
5,O=C(Nc1cccc(C(F)(F)F)c1)c1cccc(C(=O)Nc2cccc(C(F)(F)F)c2)c1,84%
6,CN(C)c1ccc(-c2nnc(SCC3CCCO3)n2C)cc1 (stereo not drawn),82%
7,COc1cccc2cc(C(=O)NCCc3c(C)[nH]c4ccc(Br)cc34)c(=O)oc12,121%
8,COc1cccc2cc(C(=O)NCCc3c(C)[nH]c4ccc(F)cc34)c(=O)oc12,53%
9,CCc1ccc(-n2c(CCC(=O)O)ccc2-c2ccc(F)cc2)cc1,29% (active)
10,COc1cccc(/C=C/C(=O)Nc2ccc3nc(N4CCN(C)CC4)cc(C)c3c2)c1OC,79%
11,Cc1nc2sc(C(=O)N(C)c3ccccc3)c(NC(=O)c3ccccc3Cl)c2c(C)c1C,57%
12,COC(=O)c1c(C)sc(-c2c(-c3ccc4c(c3)OCCO4)[nH]c3[nH]c(=O)[nH]c(=O)c23)c1O,50%
13,CC(C)CCn1c(=O)c2sccc2n2c(CCCC(=O)NCc3ccc(F)cc3)nnc12,88%
14,CCOC(=O)c1[nH]c2ccccc2c1NC(=O)c1ccc(OCC)cc1,75%
15,CCOc1ccc2[nH]c(=O)c(CN(Cc3cccnc3)S(=O)(=O)c3ccccc3)cc2c1,86%
16,CCc1ccc(S(=O)(=O)N(C(C)=O)c2ccc3oc4c(c3c2)CCCC4)cc1,146%
17,CN(C)N=Nc1ccc(S(N)(=O)=O)cc1,92%
18,CSc1oc(-c2cccs2)nc1S(=O)(=O)c1ccc(Br)cc1,56%
19,O=S(=O)(c1ccc2nc(Nc3ccc(Br)cc3F)ccc2c1)N1CCCC1,117%
20,COc1ccc(C(C)=O)cc1CSc1nc(NCc2ccc(Cl)cc2)c2ccccc2n1,8% (active)
21,Cc1cc(=O)[nH]c2nnc(SCc3ccc(Cl)cc3Cl)n12,123%
22,COc1ccc(CNc2nc3c(c(=O)n(C)c(=O)n3C)n2Cc2ccccc2Cl)cc1,65%

row,Compound,survival
1,CC(C)(C)c1ccc(C(=O)N2CCC(c3noc(-c4ccc(S(=O)(=O)N5CCCC5)cc4)n3)CC2)cc1,89%
2,CC(Nc1ccc(-c2nc(-c3ccncc3)no2)cc1[N+](=O)[O-])c1ccccc1 (stereo not drawn),42% (active)
3,O=C(Cn1nc2c(cc1=O)CCCC2)NCc1ccccc1Cl,144%
4,CCN(CC)C(=O)Cn1c(=O)n(-c2ccc(OC)cc2OC)c(=O)c2c(C)c(C(=O)N(CC)CC)sc21,89%
5,CCc1cccc(NC(=O)C2CCCN2S(=O)(=O)c2ccc3nc(-c4ccccc4)[nH]c3c2)c1 (stereo not drawn),35% (active)
6,COc1ccc(Nc2nnc(-c3ccc(C)c(S(N)(=O)=O)c3)c3ccccc23)cc1,70%
7,Cc1ccc(Nc2c(-c3cccnc3)nc3ccc(Br)cn23)cc1,80%
8,COc1ccc(C(Nc2ccccn2)c2ccc3ccc(C)nc3c2O)cc1C (stereo not drawn),40% (active)
9,Cc1ccccc1NC(=O)c1ccc2[nH]c(C)c(C)c2c1,123%
10,CCOc1ccc(-c2c(C)nn3c(C)c(C(=O)NCCc4ccccc4)cnc23)cc1OCC,54%
11,O=C(NCCc1ccc(Cl)cc1)c1ccc(CS(=O)(=O)Cc2ccc(F)cc2)o1,92%
12,CCCCOC(=O)c1ccc(Nc2ncnc3[nH]ncc23)cc1,55%
13,O=C(C1CC1)N1CCN(c2nc3ccc(F)cc3s2)CC1,117%
14,Cc1ccc(S(=O)(=O)c2nc(-c3cccc(C)c3)oc2N2CCCCC2)cc1,6% (active)
15,CC(=O)N1CCc2c(sc3c2c(=O)n(-c2ccccc2)c(=O)n3CC(=O)Nc2ccccc2C)C1,71%
16,COc1ccc(-c2nc(CSCC(=O)NCCc3ccccc3)c(C)o2)cc1,86%
17,COc1ccc(Nc2ncc(C(=O)N3CCN(c4cccc(Cl)c4)CC3)c3ccccc23)cc1,62%
18,CCOC(=O)c1ccc(NC(=O)CSc2ccc(-c3sc(C)nc3C)nn2)cc1,37% (active)
19,Cn1c(=O)c2c(-c3ccccc3Br)n(Cc3ccccc3)cc2n(C)c1=O,88%
20,CCCCOc1ccc(C(=O)Nc2ccc3c(c2)CCCN3C(=O)c2cccs2)cc1,83%
21,CCOc1ccc(-c2cc(CCCC(=O)NCCc3ccc(OC)c(OC)c3)no2)cc1,91%
22,CCOC(=O)c1c(C)[nH]c(C)c1S(=O)(=O)N1CCC(C(=O)N2CCN(c3ccccc3)CC2)CC1,90%

row,Compound,survival
1,CCCCN(C)C(=O)CSc1nc2ccccc2nc1Cc1ccc(C)cc1,32% (active)
2,CCCCNC(=O)CCC1N=C2c3ccccc3N=C(SCC(=O)NCCc3ccc(OC)c(OC)c3)N2C1=O (stereo not drawn),64%
3,COc1ccc(S(=O)(=O)N2CCN(Cc3nc4ccc(C)cc4o3)CC2)cc1OC,84%
4,CCOC(=O)C(C)NC(=O)c1cc2c(=O)[nH]c3ccc(C)cc3c2s1 (stereo not drawn),57%
5,CCOc1ccc(CNC(=O)c2ccc3oc(=O)n(Cc4ccccc4)c3c2)cc1,79%
6,COc1ccc(NC(=O)CSc2nc3c(oc4ccccc43)c(=O)n2-c2ccc(C)c(C)c2)cc1,82%
7,CCC(=O)N1c2ccc(S(=O)(=O)CCC(=O)NCc3cccc(OC)c3)cc2CC1C (stereo not drawn),102%
8,Cc1ccccc1Nc1sc(C(=O)c2ccccc2)c(N)c1C(=O)NCc1ccc(Cl)cc1,100%
9,COc1cc(NC(=O)CCn2cnc3ccccc3c2=O)cc(OC)c1,122%
10,Cc1ccc(NC(=O)CN2C=NS(=O)(=O)c3ccccc32)cc1,76%
11,CCc1ccc(NC(=O)C(=O)NCCc2sc(-c3ccc(OC)c(OC)c3)nc2C)cc1,78%
12,Cc1ccc(C)c(NC(=O)c2ccc3c(c2)CCCN3S(C)(=O)=O)c1,81%
13,COc1ccc(NC(=O)/C(C#N)=C/c2ccc(C)o2)cc1,77%
14,Cc1ccc(N2CCN(C(=O)c3cc(S(=O)(=O)N4CCCCC4)c[nH]3)CC2)c(C)c1,102%
15,CCOc1ccc(OCC)c(Nc2cc(C)nc3nc(-c4ccco4)nn23)c1,17% (active)
16,CCN(C(=O)CCc1nc(-c2ccc(C)cc2)no1)c1cc(C)ccc1C,-4% (active)
17,O=C(CCCn1c(=O)c2cccn2c2ccccc21)Nc1cccc(Cl)c1,41% (active)
18,Cc1ccc(OCCn2c(-c3ccc(Cl)cc3)nc3ccccc3c2=O)c(C)c1,63%
19,CC(C)c1ccc(-c2noc(SCC(=O)N3CCCCC3)n2)cc1,72%
20,COc1ccc(CNC(=O)Cn2nc(N3CCN(c4ccccc4)CC3)ccc2=O)c(OC)c1,-2% (active)
21,O=C(CSc1nc(-c2ccccc2)no1)N1CCN(c2ccccc2)CC1,99%
22,CCOC(=O)c1ccc(NC(=O)CCn2c(=O)c3cccn3c3ccccc32)cc1,91%

row,Compound,survival
1,COc1cccc(-c2nc(S(=O)(=O)c3ccccc3)c(N3CCC(C)CC3)o2)c1,50%
2,CC(C)CCNC(=O)c1cccc(Nc2nc3ccccc3n3nnnc23)c1,39% (active)
3,COc1ccc(CNC(=O)c2cnn(-c3ccccc3)c2-n2cccc2)cc1OC,113%
4,COc1ccc(-c2cc(C(=O)OCC(=O)c3cccc(OC)c3)c3cccc(Cl)c3n2)cc1,74%
5,CC(C)(C)C(=O)Cn1c(=O)n(-c2ccccc2)c(=O)c2c3c(sc21)CCC3,80%
6,COCCn1c(SCC(=O)c2ccc(F)cc2)nc2cc(C(=O)NC3CCCC3)ccc2c1=O,94%
7,CCCCCCC1CC=C(C(=O)O)CC1 (stereo not drawn),76%
8,COc1ccc(-n2nc(C(=O)Nc3cccc(C(F)(F)F)c3)c3c4ccccc4n(C)c3c2=O)cc1,78%
9,Cc1ccc(C2C=C(c3ccccc3)Nc3nc(NS(=O)(=O)c4ccccc4)nn32)cc1 (stereo not drawn),68%
10,CC(CNC(=O)c1ccc2nc(Cc3ccccc3)oc2c1)c1ccccc1 (stereo not drawn),70%
11,CCOC(=O)CSc1nc(-c2ccc(OCC)cc2)cc(C(F)(F)F)c1C#N,67%
12,CN(CC(=O)Nc1cccc(C#N)c1)S(=O)(=O)c1cc2c(cc1Cl)NC(=O)CO2,109%
13,CCOC(=O)c1cnc2ccccc2c1Nc1ccc(N2CCOCC2)cc1,63%
14,CCCCc1c(C(=O)O)cccc1C(=O)O,103%
15,O=C(c1ccc2c(=O)n(CCc3ccccc3)c(=O)[nH]c2c1)N1CCN(c2ccc(F)cc2)CC1,111%
16,O=C(C1=C(N2CCCCC2)c2ccccc2S(=O)(=O)N1)c1ccccc1,94%
17,Cc1cccc(C2CC(=O)Nc3cc4c(cc32)OCO4)c1 (stereo not drawn),77%
18,Cc1ccc(C)c(N2CCN(S(=O)(=O)c3ccc4[nH]c5c(c4c3)CCCC5)CC2)c1,-2% (active)
19,CCN(Cc1ccccc1)C(=O)Cn1c(=O)n(Cc2ccccc2)c(=O)c2c1c1cc(OC)ccc1n2C,59%
20,COc1ccc(C(=O)Nc2ccc3nc(SCc4ccc(C)cc4)sc3c2)cc1,88%
21,CN1CC(=O)N(CC(=O)Nc2ccc(Cl)c(C(F)(F)F)c2)c2ccccc2C1=O,85%
22,CC(C)c1ccc(NS(=O)(=O)c2ccc3[nH]cc(C(=O)NCC4CCCO4)c(=O)c3c2)cc1 (stereo not drawn),81%
